High-throughput results deposited in PubChem BioAssay by several laboratories.
An excerpt weighted towards active compounds, which were near 3.1% of everything screened.
BoNT-A LC inh2 = BoNT/A light chain protease inhibitors, primary screen, biochemical, flow cytometry, MLPCN library; Botulinum neurotoxin type A light chain protease (Clostridium botulinum A str. ATCC 3502); multiplex microsphere protease substrate cleavage; inhibition, % at 10 µM; hit rate 0.17% among 360,000; AID 588499, 2011
Anthrax LF prot = Bacillus anthracis LF protease inhibitors, primary screen, biochemical, multiplex microsphere, MLPCN library; Lethal factor (Bacillus anthracis), P15917; multiplex microsphere protease cleavage assay; inhibition, % at 10 µM; hit rate 0.12% among 360,000; AID 588501, 2011
Target sequence (P15917 whole entry, looked up): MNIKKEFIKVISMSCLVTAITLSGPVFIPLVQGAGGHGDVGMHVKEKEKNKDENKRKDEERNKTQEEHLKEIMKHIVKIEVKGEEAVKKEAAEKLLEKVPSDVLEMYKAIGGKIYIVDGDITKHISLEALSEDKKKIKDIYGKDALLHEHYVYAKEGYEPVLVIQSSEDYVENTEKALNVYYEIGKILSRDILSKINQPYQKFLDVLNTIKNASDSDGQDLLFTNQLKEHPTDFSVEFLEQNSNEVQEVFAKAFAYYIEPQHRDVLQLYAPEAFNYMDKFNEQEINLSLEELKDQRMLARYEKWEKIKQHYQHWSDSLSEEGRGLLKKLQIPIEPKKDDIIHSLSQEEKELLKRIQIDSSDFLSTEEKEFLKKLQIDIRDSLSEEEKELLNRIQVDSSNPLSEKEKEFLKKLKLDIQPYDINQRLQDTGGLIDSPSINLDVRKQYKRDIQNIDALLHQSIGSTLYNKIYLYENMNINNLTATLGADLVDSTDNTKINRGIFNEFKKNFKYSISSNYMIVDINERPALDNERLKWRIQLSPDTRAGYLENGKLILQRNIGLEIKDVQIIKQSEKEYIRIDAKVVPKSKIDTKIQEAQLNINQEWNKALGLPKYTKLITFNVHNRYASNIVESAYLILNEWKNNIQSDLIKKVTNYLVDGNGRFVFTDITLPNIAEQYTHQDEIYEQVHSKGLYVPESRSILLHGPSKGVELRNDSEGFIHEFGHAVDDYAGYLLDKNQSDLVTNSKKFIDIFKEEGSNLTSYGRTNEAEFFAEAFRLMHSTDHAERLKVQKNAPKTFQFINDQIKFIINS
BoNT F protease = BoNT/F light chain protease inhibitors, primary screen, biochemical, flow cytometry, MLPCN library. Botulinum neurotoxin type F light chain protease (Clostridium botulinum). Multiplex microsphere protease cleavage assay. inhibition, % at 10 µM. hit rate 0.22% among 360,000; in the data active means inhibition above about 35%, passing the limit was not always enough; inconclusive means no clear call, values can overlap the other calls
Autofluor counter = counter-screen for toxin protease inhibitors: compound fluorescence; hit rate 3.1% among 360,000; compound autofluorescence counterscreen, microsphere flow cytometry; stronger effect = higher value; AID 624483; fluorescence intensity (no concentration beside the values); in the data active means fluorescence intensity above about 16000; inconclusive means no clear call, values can overlap the other calls
SSB-PriA inh = inhibitors of Klebsiella pneumoniae PriA binding to SSB C-terminal tail, primary screen, biochemical, AlphaScreen. PriA–SSB C-terminal tail interaction (Klebsiella pneumoniae). inhibition, % at 33 µM. hit rate 0.6% among 430,000. AlphaScreen SSBct-PriA binding, biotinylated peptide. AID 1272365, 2023; in the data active means inhibition mostly above about 37%, no sharp cut-off; inactive means mostly below about 20%
Numbers stand for hits; n = inactive; u = inconclusive; x = not tested or not shown. Unless noted, no stated cut-off is given here; in the data, active means inhibition above about 30%; inconclusive means no clear call, values can overlap the other calls; inactive means below that.

SMILES	BoNT-A LC inh2	Anthrax LF prot	BoNT F protease	Autofluor counter	SSB-PriA inh
O=C(NCc1cccs1)c1n[nH]nc1Nc1ccccc1	x	x	x	x	n
CCCCOc1ccc(C(=O)N2CCC(c3nc4ccccc4[nH]3)CC2)cc1	x	x	x	x	91
O=C(c1ccc2ncsc2c1)N(Cc1ccsc1)C1CC1	x	x	x	x	n
O=c1oc2ccccc2cc1-c1nc2c(s1)CCCC2	u	n	n	23234	n
Cc1ccc(C)c(NC(=S)NNC(=O)c2ccc(Br)o2)c1	n	n	n	21935	n
Cc1ccc(S(=O)(=O)NC(N)=NCCc2c[nH]c3ccccc23)cc1C	x	x	x	x	n
CCOc1ccc(NC(=O)CC(C)=NNC(=O)COc2ccc(Br)cc2C)cc1	x	x	x	x	n
O=C(Nc1cc(C(F)(F)F)ccc1N1CCOCC1)c1cncc(Br)c1	n	n	n	22690	n
CCOC(=O)C1CCCN(S(=O)(=O)c2cccc([N+](=O)[O-])c2)C1 (stereo not given)	x	x	x	x	n
COCc1cc(C)nc(N2CCN(Cc3ccccc3)CC2)c1C#N	n	n	n	n	n
CCCC1CCC(c2nc(-c3cccnc3)no2)CC1 (stereo not given)	u	n	n	19821	n
CCOC(=O)c1c(C)oc2c1c(C(c1ccccc1)N1CCOCC1)c(O)c1ccccc12 (stereo not given)	u	n	n	19404	n
CCSc1ccc(C(=O)Nc2cc(C)nn2-c2ccccc2)cc1	x	x	x	x	n
O=C(Nc1ccc(Cl)c(Cl)c1)c1ccccc1	n	n	n	n	n
CN1CCc2c(C#N)c(N3CCCCC3)nc(N3CCOCC3)c2C1	x	x	x	x	n
COC(=O)/C=c1\sc2n(c1=O)C(C)=CC(C)(C)N=2	n	n	n	19740	x
Cc1nc(SCc2ccccc2F)[nH]c(=O)c1CC(=O)NCc1cccs1	x	x	x	x	n
CC(=O)Nc1nnc(C2CC(=O)N(c3ccccc3)C2)o1 (stereo not given)	x	x	x	x	n
COC(=O)c1ccc(CSc2nnc3n2CCN3c2ccccc2)o1	x	x	x	x	n
COCC(=O)Nc1ccc(Nc2ccc(-n3cccn3)nn2)cc1	x	x	x	x	83.0
COc1ccc(CCNC(=O)c2cc(-c3ccccc3OC)on2)cc1OC	u	n	n	24479	n
CCn1c(C(=O)NCCCN2CCc3ccccc3C2)cc2sccc21	n	n	n	24380	n
N#Cc1nccnc1O[C@H]1CCN(C(=O)Cn2ccc3ccccc32)C1	x	x	x	x	n
COc1ccc(-c2nnc(CSc3nnc(-c4ccncc4)n3C3CCCCC3)o2)cc1OC	u	n	n	19681	n
CN1CCN(Cc2c(C#N)c3ccccc3n2C)CC1	u	n	n	19926	n
SMILES	BoNT-A LC inh2	Anthrax LF prot	BoNT F protease	Autofluor counter	SSB-PriA inh
O=c1ccc(-c2ccncc2)nn1CCNS(=O)(=O)c1ccc(-c2ccccc2)cc1	x	x	x	x	n
CCCCNc1c2c(nc3c(-c4ccccc4)c(C)nn13)CCC2	n	n	n	20079	n
Cc1cc(N/N=C/c2ccc(Br)cc2)nc(-n2nc(C)cc2C)n1	x	x	x	x	n
COc1ccc(NC(=S)Nc2ncccc2C)c(OC)c1	n	n	n	n	45.8
c1ccc(-c2noc(-c3ccco3)n2)nc1	n	n	n	n	n
COc1ccc(-n2c(=O)c3c4c(sc3n3cnnc23)CC(C)CC4)cc1 (stereo not given)	n	n	n	n	n
O=C(Nc1nccs1)c1ccc(OCc2ccc3ccccc3n2)cc1	x	x	x	x	n
CC(=O)Nc1nnc(-c2cc(C)n(C)n2)o1	x	x	x	x	n
COc1ccc(NC(=O)CSc2nnc(-c3ccccc3C)n2N)cc1	n	n	n	22454	n
O=C(N/N=C\c1ccc([N+](=O)[O-])cc1)c1cc(-c2ccco2)[nH]n1	x	x	x	x	n
COc1ccc(NC(=O)CN2CCC(C)CC2)cc1	n	n	n	17348	n
CCN1CCN(CCCNC(=O)c2cc3sccc3n2CC)CC1	n	n	n	n	n
COc1ccc2c(c1)c(=O)oc1cc(OCC(=O)N3CCC(C)CC3)ccc12	n	n	n	20779	n
O=C(Nc1nccs1)c1nc(-c2ccccc2)n(-c2ccccc2)n1	n	n	n	n	n
Cn1ccnc1SCC(=O)Nc1cc(C(F)(F)F)ccc1N1CCOCC1	u	n	n	16282	n
Cc1ccc(S(=O)(=O)N2CCCN(S(=O)(=O)c3ccc4c(c3)OCCO4)CC2)cc1	n	n	n	26607	n
CCn1ncc(C(=O)Nc2cc(C)on2)c1C	n	n	n	21849	n
O=C(NNc1ccc(C(F)(F)F)cc1[N+](=O)[O-])c1ccc(NS(=O)(=O)c2ccc(F)cc2)cc1	n	n	n	n	60
CC(C)C(=O)Nc1nnn(C)n1	n	n	n	22504	n
COc1ccc(C(=O)NCc2cccnc2)cc1S(=O)(=O)N1CCOCC1	u	n	n	21445	n
CCOC(=O)c1c(C)c(C(=O)N2CCCCCC2)c(C)n1CC	u	n	n	20617	n
CC(C)(C)c1ccc(C(=O)N(Cc2cccc(Cl)c2)[C@H]2CCS(=O)(=O)C2)cc1	x	x	x	x	n
CCCSc1nnc2n(N)c(=O)c3ccccc3n12	n	n	n	22548	n
CCOC(=O)CCc1c(C)nc2ncnn2c1C	u	n	n	23382	n
CCCN1CCCc2cc(CCNS(=O)(=O)c3ccc(C)cc3C)ccc21	x	x	x	x	41.0
SMILES	BoNT-A LC inh2	Anthrax LF prot	BoNT F protease	Autofluor counter	SSB-PriA inh
O=S(=O)(CCCOc1ccc(F)cc1)N1CCC(Cc2ccccc2)CC1	x	x	x	x	n
COc1cc2c(cc1OC)CN(CC(=O)Nc1ccc3c(c1)OC(F)(F)O3)CC2	u	n	n	24021	n
COc1ccc(Cn2c(CCC(=O)Nc3ccccc3)nc3cccnc32)cc1	n	n	n	n	n
NC(=O)c1ccsc1NC(=O)CSc1n[nH]c(N)n1	n	n	n	n	n
O=C(/C=C/c1c(Cl)cccc1Cl)NCCc1ccccc1	n	n	n	20277	n
CCC(Sc1nc2ccccc2s1)C(=O)Nc1nnc(-c2cc(OC)ccc2OC)s1 (stereo not given)	x	x	x	x	n
COc1ccccc1CNC(=O)c1ccc(-c2ccccc2)cc1	n	n	n	n	n
COc1ccc2cc(C(=O)NCCCN3CCCC3=O)[nH]c2c1	n	n	n	n	40
Cc1ccsc1-c1ccnc(-n2cccc2)n1	n	n	n	16296	n
CC(=O)c1sc2nc(-c3cccs3)cc(C(F)(F)F)c2c1N	n	n	n	n	n
Nc1nc(CN2CCN(Cc3ccccc3)CC2)nc(Nc2ccccc2)n1	n	n	n	19782	n
O=C(c1ccco1)C12CN3CN(CN(C3)C1)C2	n	n	n	21201	n
